Reference: PubChem BioAssay (Tox21)
Inconclusive results are not listed. Unmarked numbers belong to inactive results. The call rests on the fitted dose curve; in most records, active means well fitted cell-killing curve with a large enough effect in the repeat runs; inconclusive means weak or mixed curves, or effect the other way; inactive means flat fitted curve, though single readings scatter.

Test: qHTS RealTime-Glo MT Cell Viability Assay in HepG2 cells - 0 hour (AID 1224889); further: nearly all actives have a fitted effect of over 50% in size
Details: RealTime-Glo luminescence; series mostly up to 76.8 µM; activity change, negative = cytotoxicity: at the top concentration
Description: U.S. Tox21 Program National Center for Advancing Translational Sciences [NCATS] NIH Chemical Genomics Center [NCGC] U.S. Environmental Protection Agency [EPA] National Institutes of Environmental Health Sciences [NIEHS] National Toxicology Program [NTP] U.S. Food and Drug Administration [FDA] Tox21 Assay Overview: Measure of cell viability is critical in the cell-base assay. Analysis of cell viability is necessary for the characterization of cell responses to cytotoxic drugs and environmental stress. A RealTime-Glo MT Cell Viability Assay to monitor cell viability in real time of continues cell culture during 40 hours of compound treatment was used to screen Tox21 10K library compounds in HepG2 cells. The RealTime-Glo MT Cell Viability Assay is a nonlytic, homogeneous, bioluminescent method to measure cell viability in real time using a simple, plate-based method. The assay involves adding NanoLuc luciferase and a cell-permeant prosubstrate to cells in culture. Viable cells reduce the proprietary prosubstrate to generate a substrate for NanoLuc luciferase. This substrate diffuses from cells into the surrounding culture medium, where it is rapidly used by the NanoLuc Enzyme to produce a luminescent signal. The signal correlates with the number of viable cells, making the assay well suited for cytotoxicity studies.
Tox21 Assay Protocol Summary: The mixture of HepG2 cell suspension and reagents were dispensed at 600cells/6 ul/well in 1536-well tissue culture treated black solid bottom plates using a Multidrop dispenser. After the assay plates were incubated at a 37 C/5% CO2 incubator for 5 hours, 23 nL of compounds dissolved in DMSO, positive and negative controls was transferred to the assay plate by a pintool work station. The plates were incubated at 37 C for 40 hours. The luminescence intensity were measured at 0h, 8h, 16h, 24h, 32h and 40h time points using ViewLux plate reader during compound treatment.
On the % scale 0 is the no-effect control and ±100 the full control effect.

Q: With `COCCOCC(OC)OC` as the compound, how does the “activity change, negative = cytotoxicity” value read?
A: Its value is 4.38% [at 35.3 µM].

Q: With `[O-][n+]1cccc(CO)c1` as the compound, how does the “activity change, negative = cytotoxicity” value read?
A: Its value is -2.56% [at 35.3 µM].

Q: Which “activity change, negative = cytotoxicity” value does the source give for `Cc1ccc(C(=O)c2ccc(CC(=O)O)n2C)cc1` here?
A: Its value is 0.584% [at 35.3 µM].

Q: With `CC1=NN(c2cccc(S(=O)(=O)O)c2)C(=O)C1` as the compound, how does the “activity change, negative = cytotoxicity” value read?
A: Its value is -11.6%.

Q: Which “activity change, negative = cytotoxicity” value does the source give for `Cc1cccc(C)c1NC(=O)CC12CCCN1CCC2` here?
A: The value was 11.5% [at 35.3 µM].

Q: Which “activity change, negative = cytotoxicity” value does the source give for `CCCCCCCCN1CCCC1=O` here?
A: The value was -2.36%.

Q: For `CCCC(C)C(=O)OCC` (stereo not given), which “activity change, negative = cytotoxicity” value is on record?
A: The value was -0.141%.

Q: Which “activity change, negative = cytotoxicity” value does the source give for `CC(=O)N[C@H]1[C@H]([C@H](O)[C@H](O)CO)OC(C(=O)O)=C[C@@H]1N=C(N)N` here?
A: The value was 8.78% [at 35.3 µM].

Q: With `O=C(O)CCSCCC(=O)O` as the compound, how does the “activity change, negative = cytotoxicity” value read?
A: Its value is -1.37%.

Q: With `Cc1c(N)c(=O)n(-c2ccccc2)n1C` as the compound, how does the “activity change, negative = cytotoxicity” value read?
A: Its value is -12.6% [at 35.3 µM].

Q: With `Nc1ccncc1N` as the compound, how does the “activity change, negative = cytotoxicity” value read?
A: The value was -0.308% [at 35.3 µM].

Q: For `Nc1c2c(nc3c1CCC3)CCCC2`, which “activity change, negative = cytotoxicity” value is on record?
A: The value was -2.99% [at 35.3 µM].

Q: With `C[N+]1(C)CCCC(OC(=O)C(O)(c2ccccc2)c2ccccc2)C1` (stereo not given) as the compound, how does the “activity change, negative = cytotoxicity” value read?
A: The value was 6.04% [at 35.3 µM].

Q: Which “activity change, negative = cytotoxicity” value does the source give for `Cc1ccc(-c2ncc(Cl)cc2-c2ccc(S(C)(=O)=O)cc2)cn1` here?
A: The value was 3.87% [at 35.3 µM].

Q: Which “activity change, negative = cytotoxicity” value does the source give for `N[C@@H](CCC(=O)O)C(=O)O` here?
A: The value was -0.571%.

Q: For `Nc1ccn([C@@H]2O[C@H](CO)[C@@H](O)C2O)c(=O)n1` (stereo not given in full), which “activity change, negative = cytotoxicity” value is on record?
A: The value was 15%.

Q: For `CC(C)C(=O)OC(=O)C(C)C`, which “activity change, negative = cytotoxicity” value is on record?
A: The value was 2.03%.

Q: Which “activity change, negative = cytotoxicity” value does the source give for `CCCCc1nc(Cl)c(CO)n1Cc1ccc(-c2ccccc2-c2nn[nH]n2)cc1` here?
A: The value was -11.5% [at 35.3 µM].

Q: For `O=C(CO)[C@@H](O)[C@H](O)[C@@H](O)CO`, which “activity change, negative = cytotoxicity” value is on record?
A: Its value is -0.988% [at 35.3 µM].

Q: For `CC(C)NNC(=O)c1ccncc1`, which “activity change, negative = cytotoxicity” value is on record?
A: Its value is 0.458% [at 35.3 µM].

Q: With `CC(=O)Nc1ccc(OCC(O)CNC(C)C)cc1` (stereo not given) as the compound, how does the “activity change, negative = cytotoxicity” value read?
A: Its value is 5.5% [at 35.3 µM].

Q: For `CCOC(=O)COC(=O)c1ccccc1C(=O)OCC`, which “activity change, negative = cytotoxicity” value is on record?
A: Its value is -2.02%.

Q: For `CCCCCCCCCC[N+](C)(C)[O-]`, which “activity change, negative = cytotoxicity” value is on record?
A: Its value is 0.4%.

Q: Which “activity change, negative = cytotoxicity” value does the source give for `C=CN1CCCCCC1=O` here?
A: The value was 6.49%.

Q: For `O=C(CO)[C@@H](O)[C@H](O)[C@H](O)CO`, which “activity change, negative = cytotoxicity” value is on record?
A: The value was 3.22%.

Q: For `C1CCC2=NCCCN2CC1`, which “activity change, negative = cytotoxicity” value is on record?
A: Its value is 5.43%.

Q: With `CCC(=O)OCc1ccccc1` as the compound, how does the “activity change, negative = cytotoxicity” value read?
A: Its value is -1.79%.

Q: For `CN1C(C)(C)CC(O)CC1(C)C`, which “activity change, negative = cytotoxicity” value is on record?
A: Its value is 2.35%.

Q: Which “activity change, negative = cytotoxicity” value does the source give for `CCOC(=O)c1cnc2c(cnn2CC)c1NN=C(C)C` here?
A: Its value is -11% [at 35.3 µM].

Q: Which “activity change, negative = cytotoxicity” value does the source give for `Clc1cc(Cl)cc(Cl)c1` here?
A: The value was -1.27%.

Q: For `Cc1nc2ccc(CN(C)c3ccc(C(=O)N[C@@H](CCC(=O)O)C(=O)O)s3)cc2c(=O)[nH]1`, which “activity change, negative = cytotoxicity” value is on record?
A: The value was 1.63% [at 35.3 µM].

Q: With `CCCCCC(C)N` (stereo not given) as the compound, how does the “activity change, negative = cytotoxicity” value read?
A: The value was 1.28% [at 35.3 µM].

Q: With `Cc1ccc(C(=O)Nc2ccc(S(=O)(=O)O)c3cc(S(=O)(=O)O)cc(S(=O)(=O)O)c23)cc1NC(=O)c1cccc(NC(=O)Nc2cccc(C(=O)Nc3cc(C(=O)Nc4ccc(S(=O)(=O)O)c5cc(S(=O)(=O)O)cc(S(=O)(=O)O)c45)ccc3C)c2)c1` as the compound, how does the “activity change, negative = cytotoxicity” value read?
A: Its value is -21.3% [at 35.3 µM].

Q: For `NC(=O)N1c2ccccc2CC(=O)c2ccccc21`, which “activity change, negative = cytotoxicity” value is on record?
A: Its value is 6.37% [at 35.3 µM].

Q: With `CN1CCC(=C2c3ccccc3CCc3cccnc32)CC1` as the compound, how does the “activity change, negative = cytotoxicity” value read?
A: Its value is -0.172% [at 35.3 µM].

Q: For `CCN1C=CN(C)C1C` (stereo not given), which “activity change, negative = cytotoxicity” value is on record?
A: The value was 3.02%.

Q: For `CC(C)[C@H]1CC[C@@H](C)CC1=O`, which “activity change, negative = cytotoxicity” value is on record?
A: The value was 1.36%.

Q: Which activity change, negative = cytotoxicity does the source give for `CN1CCN(c2cc3c(nn2)Oc2ccccc2N3C)CC1` here?
A: The activity change, negative = cytotoxicity was -7.1% [at 15.8 µM].

Q: With `C[C@@H]1CCC[C@H](C)N1` as the compound, how does the “activity change, negative = cytotoxicity” value read?
A: The value was 0.364% [at 35.3 µM].

Q: For `O=C(O)CNC(=O)c1ccccc1`, which “activity change, negative = cytotoxicity” value is on record?
A: Its value is -1.38% [at 35.3 µM].
